This passage reports Potency results from PubChem BioAssay (NCATS).

Each structure is given as a SMILES string. Records with an inconclusive call do not appear. Unmarked numbers belong to inactive results. Activity calls are given as the source filed them. Calls come from the whole dose curve; as a rule, active = well fitted curve in the direction sought with a large enough effect; inconclusive = small, poorly fitted or top-dose-only effect, or another doubt; inactive = no such curve, though single readings can be large; an effect the other way counts as inactive or inconclusive.

Assay [1] can be described thus: qHTS of pediatric cancer cell lines to identify multiple opportunities for drug repurposing: Primary screen for DAOY cells (AID 1347090). Note: nearly all actives have a fitted effect of over 55% in size. The gist of the method: (§1)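 Eight- or eleven-point concentration series, 48 h treatment at 37 degrees C in growth media; readout CellTiter-Glo luminescence. Potency and efficacy were taken from the concentration-response curves.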
Background: qHTS replaces the single test concentration by a dilution series.

Assay [2] is described as follows: qHTS of pediatric cancer cell lines to identify multiple opportunities for drug repurposing: Primary screen for SJ-GBM2 cells (AID 1347091). The gist of the method: as §1
Assay [3] is described as follows: qHTS of pediatric cancer cell lines to identify multiple opportunities for drug repurposing: Primary screen for A673 cells (AID 1347092). Note: nearly all actives have a fitted effect of over 45% in size. The essentials: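 Cells are plated, rested 5 h, dosed by pintool, incubated 48 h, then lysed with CellTiter-Glo and read by luminescence. DMSO is the neutral control; bortezomib at 2.3 uM final is the positive control.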
The nature of assay [4]: qHTS of pediatric cancer cell lines to identify multiple opportunities for drug repurposing: Primary screen for SK-N-MC cells (AID 1347093). The essentials:
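Metabolically active cells were quantified by ATP-dependent luminescence (CellTiter-Glo, 15 min at room temperature) following 48 h treatment. Cells had been plated at 500-1,000 per well and settled for 5 h beforehand.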

A short description of assay [5]: qHTS of pediatric cancer cell lines to identify multiple opportunities for drug repurposing: Primary screen for BT-37 cells (AID 1347094). The gist of the method: (§2)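 500-1,000 cells/well; 5 h pre-incubation 37 °C/5% CO2; compound pinned; 48 h; CellTiter-Glo, 15 min RT; luminescence. MIPE 11-pt from 0.78 nM, NPC 8-pt from 0.59 nM final. Bortezomib 2.3 µM final as positive control.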

Assay [6] is described as follows: qHTS of pediatric cancer cell lines to identify multiple opportunities for drug repurposing: Primary screen for NB-EBc1 cells (AID 1347095). The essentials: as §2
The nature of assay [7]: qHTS of pediatric cancer cell lines to identify multiple opportunities for drug repurposing: Primary screen for U-2 OS cells (AID 1347096). Note: nearly all actives have a fitted effect of over 50% in size. The essentials:
(§3)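 Cells (500-1,000/well) in growth media were settled 5 h at 37 degrees C, then given compounds for 48 h. Viability was read as CellTiter-Glo luminescence. Primary runs used MIPE at 11 points (0.78 nM-46 µM) and NPC at 8 points (0.59 nM-46 µM); follow-ups used 11 points.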

A short description of assay [8]: qHTS of pediatric cancer cell lines to identify multiple opportunities for drug repurposing: Primary screen for Saos-2 cells (AID 1347097). Note: nearly all actives have a fitted effect of over 40% in size. The gist of the method: as §2
Assay [9] can be described thus: qHTS of pediatric cancer cell lines to identify multiple opportunities for drug repurposing: Primary screen for NB1643 cells (AID 1347099). Note: nearly all actives have a fitted effect of over 50% in size. The essentials: as §2
Assay [10] is described as follows: qHTS of pediatric cancer cell lines to identify multiple opportunities for drug repurposing: Primary screen for LAN-5 cells (AID 1347100). The essentials: as §3
Assay [11] can be described thus: qHTS of pediatric cancer cell lines to identify multiple opportunities for drug repurposing: Primary screen for BT-12 cells (AID 1347101). Note: nearly all actives have a fitted effect of over 25% in size. The gist of the method:
(§4)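 Cells (500-1,000/well) rested 5 h, then received compounds for 48 h; metabolically active cells were measured by CellTiter-Glo luminescence. Final concentrations spanned up to 46 µM (MIPE, 11-point) or 0.59 nM-46 µM (NPC, 8-point) in primary screens, 11-point in follow-ups.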

A short description of assay [12]: qHTS of pediatric cancer cell lines to identify multiple opportunities for drug repurposing: Primary screen for Rh18 cells (AID 1347102). Note: nearly all actives have a fitted effect of over 65% in size. The essentials: as §3
The nature of assay [13]: qHTS of pediatric cancer cell lines to identify multiple opportunities for drug repurposing: Primary screen for OHS-50 cells (AID 1347103). Note: nearly all actives have a fitted effect of over 40% in size. The essentials:
as §4

The nature of assay [14]: qHTS of pediatric cancer cell lines to identify multiple opportunities for drug repurposing: Primary screen for RD cells (AID 1347104). Note: nearly all actives have a fitted effect of over 55% in size. The gist of the method:
as §2

Assay [15] in a line: qHTS of pediatric cancer cell lines to identify multiple opportunities for drug repurposing: Primary screen for MG 63 (6-TG R) cells (AID 1347105). Note: nearly all actives have a fitted effect of over 50% in size. The gist of the method:
as §2

Assay [16] in a line: qHTS of pediatric cancer cell lines to identify multiple opportunities for drug repurposing: Primary screen for SK-N-SH cells (AID 1347098). Note: nearly all actives have a fitted effect of over 65% in size. The essentials: as §4
Assay [17] in a line: qHTS of pediatric cancer cell lines to identify multiple opportunities for drug repurposing: Primary screen for control Hh wild type fibroblast cells (AID 1347106). Note: nearly all actives have a fitted effect of over 55% in size. The gist of the method: as §3
Assay [18] in a line: qHTS of pediatric cancer cell lines to identify multiple opportunities for drug repurposing: Primary screen for Rh30 cells (AID 1347107). Note: nearly all actives have a fitted effect of over 75% in size. The gist of the method: as §3
A short description of assay [19]: qHTS of pediatric cancer cell lines to identify multiple opportunities for drug repurposing: Primary screen for Rh41 cells (AID 1347108). Note: nearly all actives have a fitted effect of over 70% in size. The gist of the method: as §2
Assay [20] in a line: qHTS of pediatric cancer cell lines to identify multiple opportunities for drug repurposing: Confirmatory screen for NB1643 cells (AID 1347109). Note: nearly all actives have a fitted effect of over 45% in size. The essentials:
as §3
Potency is the fitted concentration of half-maximal effect.

As for `CNC(=O)c1cc(Oc2ccc(NC(=O)Nc3ccc(Cl)c(C(F)(F)F)c3)c(F)c2)ccn1`, the Potency in assay [1] is 5.9 µM (active); in assay [2] it was 8.33 µM (active); in [3] it was 18.7 µM (active); in assay [4], 2.96 µM (active); in assay [5], 21.7 µM (active); in assay [6], 5.26 µM (active). Besides, the Potency in assay [7] was 23.5 µM (active); in assay [8] it was 16.6 µM (active); in [9] it was 13.2 µM (active); in assay [10], 20.9 µM (active); in assay [11], 12.2 µM (active); in assay [12] it was 23.5 µM (active). For the same compound, the results for the Potency in assay [13], in [14] and in assay [15] were 10.9 µM (active), 16.6 µM (active) and 23.5 µM (active), respectively.

Regarding `CCC=CC[C@H]1C(=O)CC[C@@H]1CC(=O)OC`, the Potency entry in assay [1], in assay [2], in assay [3], in assay [4], in assay [5] and in assay [6] was “inactive” in each case. The Potency result in assay [7], in [9], in assay [10], in assay [11], in [12] and in assay [13] was “inactive” throughout. The Potency entry in [14], in assay [15], in assay [17], in [18] and in [19] was “inactive” in each case. Also, in assay [16], the Potency was 19.2 µM (active).

In the case of `Cc1[nH]c(C=C2C(=O)Nc3ccc(S(=O)(=O)N(C)c4cccc(Cl)c4)cc32)c(C)c1C(=O)N1CCN(C)CC1`, the Potency in [1] is 23.5 µM (active); in assay [2], 2.09 µM (active); in [3] it was 23.5 µM (active); in assay [4] it was 11.8 µM (active); in [5], 24.3 µM (active); in [6] it was 14.8 µM (active). Moreover, the Potency in assay [7] is 18.7 µM (active); in [8] it was 18.7 µM (active); in assay [16] it was 30.4 µM (active); in assay [9] it was 18.7 µM (active); in [10], 9.35 µM (active); in assay [11], 17.2 µM (active). Also, the Potency is 23.5 µM (active) in assay [12], 19.3 µM (active) in assay [13], 29.6 µM (active) in assay [14] and 18.7 µM (active) in [18]. For the same compound, in [17], the Potency result is “inactive”.

For the compound `CCNC(=O)[C@H]1O[C@@H](n2cnc3c(N)nc(NCCc4ccc(CCC(=O)O)cc4)nc32)[C@H](O)[C@H]1O`, the Potency entry in [1], in assay [2], in assay [3], in assay [4], in assay [5] and in assay [6] was “inactive” each time. The Potency entry in assay [7], in assay [9], in assay [10], in assay [11], in [14] and in assay [15] was “inactive” throughout. The Potency result in assay [17], in [18] and in [19] was “inactive” in each case.

Regarding `CC1(C)OC2CC3C4CC(F)C5=CC(=O)C=CC5(C)C4C(O)CC3(C)[C@]2(C(=O)CO)O1` (stereo not given in full), the Potency entry in assay [1], in assay [2], in [3], in [4], in assay [5] and in assay [6] was “inactive” each time. Moreover, the Potency entry in [7], in assay [8], in [16], in assay [9], in assay [10] and in assay [11] was “inactive” each time. The Potency entry in [13], in [14], in assay [15], in assay [17], in assay [18] and in assay [19] was “inactive” throughout. Further, in assay [20], the Potency result was “inactive”.

In the case of `COc1ccc(-c2ccc3ncc4c(c3c2)n(-c2ccc(N3CCNCC3)c(C(F)(F)F)c2)c(=O)n4C)cn1`, the Potency in assay [1] was 0.59 µM (active); in assay [2], 0.0132 µM (active); in assay [3] it was 0.372 µM (active); in assay [4], 0.0037 µM (active); in assay [5], 0.0306 µM (active); in assay [6] it was 0.0148 µM (active). Further, the Potency in assay [7] is 7.43 µM (active); in [8], 0.418 µM (active); in assay [16], 0.0857 µM (active); in assay [9], 0.264 µM (active); in [10] it was 0.166 µM (active); in assay [11], 15.3 µM (active). The Potency in [12] was 0.0418 µM (active); in assay [13], 0.0054 µM (active); in assay [14] it was 0.743 µM (active); in [15], 0.0047 µM (active); in [17], 2.09 µM (active); in [18] it was 1.87 µM (active). Besides, the values for the Potency in [19] and in assay [20] were 0.0235 µM (active) and 1.04 µM (active), respectively.

With `N#CC(=C1Nc2ccccc2S1)c1ccnc(OCc2ccc(CN3CCOCC3)cc2)n1`, the Potency in assay [1] is 0.0093 µM (active); in [2] it was 3.32 µM (active); in assay [3], 0.0235 µM (active); in assay [4] it was 0.0053 µM (active); in [5], 0.306 µM (active); in assay [6], 0.526 µM (active). The Potency is 0.0148 µM (active) in assay [8]; 0.482 µM (active) in [16]; 1.48 µM (active) in assay [10]; 0.172 µM (active) in [11]; 0.344 µM (active) in assay [13]; 0.662 µM (active) in assay [14]. Also, in assay [15], the Potency was 3.72 µM (active).

With `CCCCC(F)(F)[C@@]1(O)CC[C@H]2[C@H](CC(=O)[C@@H]2CCCCCCC(=O)O)O1`, the Potency entry in [1], in assay [2], in [3], in assay [4], in assay [5] and in [6] was “inactive” in each case. Also, the Potency result in assay [7], in assay [8], in assay [9], in assay [10], in assay [11] and in assay [13] was “inactive” in each case. Moreover, the Potency result in assay [14], in assay [15], in assay [17] and in assay [18] was “inactive” each time.

Take `CC[C@H](C)n1cc(C)c2c(C(=O)NCc3c(C)cc(C)[nH]c3=O)cc(-c3ccc(N4CCNCC4)nc3)cc21`: the Potency in [1] was 11.8 µM (active); in assay [3], 1.48 µM (active); in assay [4] it was 0.59 µM (active); in assay [5], 19.3 µM (active); in assay [8], 18.7 µM (active); in [10], 23.5 µM (active). In addition, the Potency in assay [11] was 30.6 µM (active); in assay [13], 24.3 µM (active); in [14], 4.69 µM (active); in assay [15], 23.5 µM (active); in assay [19] it was 18.7 µM (active). In addition, the Potency result in [2], in assay [6], in assay [7] and in assay [17] was “inactive” in each case.

For `CCOC(=O)N1CCN([N+]([O-])=NOc2cc(ON=[N+]([O-])N3CCN(C(=O)OCC)CC3)c([N+](=O)[O-])cc2[N+](=O)[O-])CC1`, the Potency entry in [1], in assay [3], in assay [4], in assay [5], in [7] and in assay [8] was “inactive” in each case. The Potency result in assay [16], in assay [10], in [11], in [12], in assay [13] and in assay [14] was “inactive” each time. Also, the Potency entry in assay [15], in [17] and in [18] was “inactive” throughout. In addition, the Potency in assay [2] was 14.8 µM (active); in assay [6] it was 5.9 µM (active).
